TPT1 inh: inhibitors of Candida albicans tRNA 2'-phosphotransferase TPT1; recombinant caTPT1, FP RNA substrate dephosphorylation; inhibition, % at 5 µM; 0.81% of 300,000 active; AID 1962;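 active means inhibition above the mean of all tested compounds plus 3 SD, set per screening campaign, cut at about 24% in these data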;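 further: plate controls were DMSO alone for no effect and ferristatin control at 100 nM for full effect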
Platelet DG rel: modulates dense granule release in human platelets. human platelet-rich plasma, SFLLRN dense granule ATP release, luminescence. inhibition, %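 (compounds screened at 7.5 µM in platelet-rich plasma)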. 0.22% of 300,000 active. AID 1663;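 active means mean replicate score, as percent of positive control, at or above 50; inconclusive means mean below 50 but at least one replicate at or above 50; inactive means mean and every replicate below 50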
PHOSPHO1 block: blocks human PHOSPHO1 phosphatase activity. Q8TCT1. recombinant PHOSPHO1, absorbance phosphatase assay. inhibition, % at 13.3 µM. 1.1% of 290,000 active. AID 1565; in the data active means inhibition above about 60%
Target sequence (Q8TCT1 whole entry, looked up): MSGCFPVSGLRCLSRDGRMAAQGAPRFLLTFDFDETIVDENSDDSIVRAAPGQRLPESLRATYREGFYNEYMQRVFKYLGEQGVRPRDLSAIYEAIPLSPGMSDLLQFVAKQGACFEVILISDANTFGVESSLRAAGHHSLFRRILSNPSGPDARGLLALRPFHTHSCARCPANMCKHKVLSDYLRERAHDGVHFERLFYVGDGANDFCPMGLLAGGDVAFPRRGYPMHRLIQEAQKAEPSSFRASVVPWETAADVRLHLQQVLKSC
Rtt109 Vps75: blocks Candida albicans Rtt109/Vps75 acetyltransferase activity; Q5AAJ8; purified Rtt109/Vps75, ThioGlo CoA-SH fluorescence, 4 h; inhibition, % at 34.9 µM; 0.16% of 330,000 active;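 active means inhibition of at least 50% in every replicate; inconclusive means best replicate reaches 50% inhibition but some replicates fall short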
WT yeast gro inh: growth inhibition of WT yeast, mitochondrial fusion screen; mitochondrial fusion phenotypic screen, WT strain; inhibition, % at 10 µM; 2.1% of 190,000 active; AID 1362; in the data active means inhibition above about 58%; tested in S. cerevisiae
SKKanGAS inh: blocks kanamycin growth of S. pyogenes SKKanGAS strain | BacTiter-Glo, 6 h | inhibition, % at 7.5 µM | 1.3% of 300,000 active;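 active means mean replicate score, as percent of positive control median, at least 50; inconclusive means mean below 50 but one replicate at or above 50; inactive means mean and every replicate below 50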;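 further: strain carries kanamycin resistance gene driven by streptokinase promoter and grows in 40 µg/ml kanamycin; loss of luminescence reflects streptokinase promoter inhibition or plain growth inhibition; 0% = median of DMSO wells and 100% = positive control at its reference dose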
Active calls of the source: *; u = inconclusive; x = no result shown. Sampled rows, rich in hits. Any-hit rate of the full collection: about 3.9%.

SMILES	TPT1 inh	Platelet DG rel	PHOSPHO1 block	Rtt109 Vps75	WT yeast gro inh	SKKanGAS inh
O=C(/C=C\Nc1ccc2c(c1)OCO2)c1cccs1	10	31	16	2	3	-3
Cc1ccc(NC(=O)NC(=O)COc2c(F)c(F)cc(F)c2F)c(C)c1	x	x	x	-3	x	x
c1ccc2c(c1)nnn2Cc1nnc2sc(-c3ccc4c(c3)OCCO4)nn12	-2	-1	48	4	-4	6
CCCN(CC(=O)Nc1cccc(Br)c1)CC(=O)Nc1ccc(F)c(F)c1F	-1	-10	-6	16	69*	-6
COc1cc(/C=N/NC(N)=O)ccc1OCC(=O)Nc1ccc(C)c(C)c1	2	56*	-3	x	-23	-3
CN1CCSc2ccc(C(=O)NCc3ccccc3F)cc21	-2	73*	33	-6	x	-6
CC1CCN(C(=S)c2cn(Cc3cccc(F)c3)c3ccccc23)CC1	-2	-3	5	x	71*	1
CN(C)C(=O)c1ccc(N=Nc2c(O)c3ccccc3[nH]c2=O)cc1	x	x	x	-4	x	x
Cc1ncsc1C(=O)N1N=C2/C(=C/c3ccccc3)CCCC2C1c1ccccc1 (centres undefined)	2	8	30	-7	71*	30
Cc1sc2nc(CSc3ccccc3)nc(NCCN(C)C)c2c1C	-1	-7	-10	2	15	-1
Cc1nc2ccccc2c(=O)n1NC(=O)c1ccc(F)cc1Cl	1	9	1	-8	7	-1
Cc1cc(=O)[nH]c(SCC(=O)Nc2c(C)n(C)n(-c3ccccc3)c2=O)n1	x	x	x	-18	x	x
COc1ccc(-c2nn(-c3ccccc3)cc2C(=O)NC(=S)N2CCOCC2)cc1OC	x	x	x	2	x	x
CCN(CC)CCNC(=O)c1ccc2c(c1NCCO)C(=O)c1ccccc1C2=O	-5	4	7	x	x	51*
CCS(=O)(=O)CCSc1nc2c(cc1C#N)CCCC2	2	2	-25	3	61*	-2
Cc1cc(C)c(NC(=O)c2ccc3c(c2)C(=O)N(Cc2cccnc2)C3=O)c(C)c1	-5	-12	23	0	x	2
O=C1C(Cl)=C(Nc2ccccc2O)C(=O)N1c1ccccc1	4	0	60*	1	0	1
Cc1ccc(C(=O)CC(=O)c2ccc(C)cc2O)cc1	x	4	26	7	x	62*
O=C(Nc1nnc(COc2ccc(Cl)cc2)s1)c1cccs1	-5	x	80*	8	12	-3
C=CCC(C(=O)OC)(C(=O)OC)c1ccc([N+](=O)[O-])cn1	-3	-6	50	8	66*	-8
Cc1ccc(C)c(NC(=O)c2ccccc2NS(=O)(=O)c2cc([N+](=O)[O-])ccc2C)c1	-2	2	1	-3	80*	x
CCOc1ccc(NC(=O)CN(C)C(=O)c2ccc3c(c2)S(=O)(=O)N=C2CCCCCN23)cc1OCC	x	x	x	-2	x	x
COc1ccc(/C=C/C(=O)NCCCc2ccccc2)cc1	1	13	1	6	0	-20
Cc1ccc(-c2nc(N)sc2-c2ccc(C)cc2)cc1	x	-5	32	-7	80*	-4
CCc1cccc(CC)c1NC(=S)NCCc1c(C)[nH]c2ccccc12	0	-10	-4	-4	68*	7
SMILES	TPT1 inh	Platelet DG rel	PHOSPHO1 block	Rtt109 Vps75	WT yeast gro inh	SKKanGAS inh
CC(c1ccccc1)C1C(C#N)=C(N)SC(N)=C1C#N (centres undefined)	-1	3	19	-6	-1	-1
N/C(=N\OS(=O)(=O)c1ccccc1)c1ccccn1	-4	-5	79*	-2	-10	2
CN1/C(=C\C=C(C#N)C#N)C(C)(C)c2ccccc21	17	3	-141	10	-20	-2
Nc1c(Cl)cc(C2=NCCn3c2c2ccc(C(F)(F)F)cc2[n+]3[O-])cc1Cl	1	-2	x	-9	x	6
Cc1cccc(C)c1OCC(=O)Nc1ccccc1N1CCCCC1	-5	-3	33	-2	x	86*
CCCS(=O)(=O)c1nc(S(=O)(=O)c2ccc(C)cc2)c(N2CCCC(C)C2)s1 (centres undefined)	3	0	32	3	x	-10
O=[N+]([O-])c1ccc(O)c(-c2nc(-c3ccccc3)c(-c3cccs3)[nH]2)c1	-1	-5	22	x	72*	102*
COc1ccccc1Nc1nc(N)nc(CSc2nc(C)cc(C)n2)n1	0	-2	26	2	0	-10
CCCCCCCCCC(=O)N[C@@H]1c2cc(OC)c(OC)cc2C[C@H]1O	x	x	x	-8	x	x
Cc1ccc(-c2nnc(SCc3ccc(C#N)cc3)n2Cc2ccco2)cc1	0	7	100*	3	13	2
COc1ccc(NC(=O)COc2coc(CN3CCN(c4ccccc4)CC3)cc2=O)cc1	1	8	x	21	x	-6
O=C(CN1CCN(S(=O)(=O)c2cccs2)CC1)N1CCCCC1	x	x	x	5	x	x
COc1ccc(N2CCN(C(=O)c3ccc(C)cc3)CC2)c([N+](=O)[O-])c1	0	1	-4	3	30	-1
CCN1CCN(C(c2ccc(C(F)(F)F)cc2)c2ccc3cccnc3c2O)CC1 (centres undefined)	-5	-3	-102	-4	x	100*
CCCCn1c(N)c(N(CCOC)C(=O)CN2C(=O)C3CCCCC3C2=O)c(=O)[nH]c1=O (centres undefined)	x	x	x	-2	x	x
Cc1ccc(-c2csc3ncn(CC#N)c(=O)c23)cc1C	-1	-1	x	1	x	52*
COc1cc(C(c2nnnn2C2CCCC2)N2CCc3ccccc3C2)ccc1O (centres undefined)	-5	-1	77*	-5	17	2
O=c1c2ccc(Cl)cc2nc(-c2cccc(C(F)(F)F)c2)n1O	-7	18	17	-10	12	97*
CCOC(=O)N1CCC(N2C(=O)c3ccc(C(=O)Nc4ccc(OC)c(OC)c4)cc3C2=O)CC1	-3	-5	34	-1	x	-7
CC(C)Cn1c(SCC(=O)Nc2cc(Cl)c(Cl)cc2Cl)nc(O)cc1=O	10	5	x	-5	x	0
OC(COc1ccc2ccccc2c1Br)Cn1ccnc1 (centres undefined)	-6	u	5	13	71*	6
CCOc1ccc(S(=O)(=O)N(CCO)CCO)cc1-c1nc2c(C(C)(C)C)nn(C)c2c(=O)[nH]1	1	0	-12	3	5	1
Cc1onc(-c2ccccc2Cl)c1C(=O)N1CCN(S(=O)(=O)c2ccc(F)c(F)c2)CC1	-2	-6	1	4	x	5
COc1ccccc1N1CCN(C(=O)c2ccc(CSc3ccccc3)cc2)CC1	2	-10	5	-1	61*	13
O=C(Nc1ccc(Cl)cc1)c1nc[nH]c1C(=O)N1CCN(c2ccccc2)CC1	x	x	x	6	x	x
CCOc1ccc(C(=O)NC(=S)Nc2ccc(N3CCCCC3)cc2)cc1[N+](=O)[O-]	-2	-2	8	-11	28	12
O=C1/C(=C/c2ccc(O)c([N+](=O)[O-])c2)SC(=S)N1Cc1ccccc1	15	5	21	x	31	30
Cc1nc2nc(-c3ccc(Cl)cc3)cn2nc1C	7	8	11	-112	-5	7
CCCCC(=O)NNC(=S)NC(=O)c1ccc([N+](=O)[O-])cc1	3	-9	61*	11	14	4
